# Compounds with a hit are over-represented: about 5.4% of the library has one in this group of screens.
# MPTP inh: permeability transition pore inhibition; inhibition, % at 10 µM; isolated mouse mitochondria, Ca2+ swelling absorbance, 30 min; actives 1.4% (n = 360,000);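 active = inhibition of 50% or more, scaled per plate between neutral and stimulator controls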;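 also: 0% = DMSO wells given calcium and 100% = 1 mM EGTA wells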
# Calb FLC: C. albicans growth modulation with fluconazole | C. albicans CaCi-2 (fluconazole-resistant clinical isolate) + fluconazole, Alamar Blue growth, 48 h | growth inhibition, % (no concentration beside the values) | actives 0.57% (n = 300,000);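 active = growth inhibition above about 58% in most replicates, limit read from the data, passing the limit was not always enough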;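 also: all wells also contain fluconazole at 8 µg/ml as a sub-toxic cotreatment; 0% = median of DMSO wells and 100% = median of geldanamycin control wells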
# Mdm2-MdmX inh: human Mdm2/MdmX binding inhibition; O15151+Q00987; SaOS-2 split-luciferase Mdm2/MdmX complementation, luminescence; inhibition, % at 8 µM; actives 3% (n = 330,000);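 active = inhibition of at least 50% at 8 µM in the primary screen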
# CSC inhib: blocks cancer stem cells | cancer stem cell-like cells viability, luminescence | inhibition, % at 7.5 µM | actives 1.1% (n = 300,000) | AID 2717; in the data active = inhibition above about 75%; tested in HMLE shEcad cells
# Beta apoptosis: beta cell apoptosis inhibition; AID 435005; INS-1E cytokine-induced death, ATP luminescence, 48 h; percent of positive-control rescue, neutral wells zero; protection from apoptosis, % (concentration not given with the values); actives 0.8% (n = 300,000);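 active = Every replicate reaches about 75%, or at least half do and their mean reaches it too, limit read from the data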;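 also: 0% = cytokine-treated negative control wells and 100% = positive control rescue; higher means more ATP so stronger rescue from cytokine killing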
# SKKanGAS inh: blocks kanamycin growth of S. pyogenes SKKanGAS strain; AID 1662; actives 1.3% (n = 300,000); inhibition, % at 7.5 µM; BacTiter-Glo, 6 h;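 active = mean replicate score, as percent of positive control median, at least 50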;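 also: strain carries kanamycin resistance gene driven by streptokinase promoter and grows in 40 µg/ml kanamycin; loss of luminescence reflects streptokinase promoter inhibition or plain growth inhibition; 0% = median of DMSO wells and 100% = positive control at its reference dose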
# * = called active by the depositor; ? = inconclusive; · = no result given; ! = not confirmed by another sample.
SMILES,MPTP inh,Calb FLC,Mdm2-MdmX inh,CSC inhib,Beta apoptosis,SKKanGAS inh
Cn1c(CNc2nc3ccccc3n2CCN2CCCCC2)nc2ccccc21,0,?,12,-6,3,-3
Cc1cc2[nH]c(=O)c(=O)[nH]c2cc1S(=O)(=O)N1CCN(c2ccccc2F)CC1,-2,81*,26,-4,-3,-11
CC(=O)Nc1ccc(N2CC(C)(C)C2=O)cc1,0,72*,7,-1,-4,-10
Cc1cc(NC(=O)CCCn2nc(C)c([N+](=O)[O-])c2C)no1,3,-5,13,-5,-2,0
CC(=O)NCC(=O)NC1CCCc2c1cnn2-c1ccc(C(C)(C)C)cc1 (configuration not stated),10,4,6,9,-2,-3
COc1cc(C2C3=C(COC3=O)Oc3cc4c(cc32)OCO4)cc(OC)c1OC (configuration not stated),-1,·,·,·,·,·
Cc1ccc(C(=O)Nc2cccc3[nH]c(C(F)(F)F)nc23)cc1,3,24,3,24,78*,-6
Cc1cccc(NC(=O)c2cccc(Cn3cc(Br)c([N+](=O)[O-])n3)c2)c1C,-1,1,9,5,6,-3
CCOC(=O)c1c(NC(C)=O)sc2c1CCC(C=O)=C2Sc1ccccc1,2,19,24,89*,-2,20
CCOc1ccc(-c2c(C#N)c(N)nc3c2c(=O)n(C)c(=O)n3C)cc1OC,0,-7,-10,·,0,-2
O=C(NC(=S)NNC(=O)c1ccccc1O)c1ccc(F)cc1,4,3,18,11,16,81*
COc1ccc(CCNS(=O)(=O)c2ccc(N3CCCC3=O)cc2)cc1,0,-3,13,-16,3,-9
Cc1ccc2nsnc2c1NC(=O)COc1ccccc1F,2,114*,3,-15,0,-12
N=C1SCC(=O)N1c1ncc(Cc2cccc(Cl)c2)s1,8,13,·,·,·,84*
CCCCCCCCCC(=O)NNC(=O)c1c(O)c2ccccc2n(CC)c1=O,12,113*,28,19,11,30
Cc1cccc(-n2c(SCc3cc(=O)n4ccsc4n3)nc3ccccc32)c1,1,114*,-21,·,2,-5
CC(C)CNS(=O)(=O)c1ccc(S(=O)(=O)N2CCC(N3CCCCC3)CC2)cc1,0,-12,-25,-5,-6,1
Cc1c(C)n(CCc2ccccc2)c2ncnc(NCCCN(C)C)c12,-1,-4,22,76*,3,-5
Cc1ccc2nc(-c3ccc(N)cc3)sc2c1,3,3,-9,70,3,54*
Cc1ccc(C)c(S(=O)(=O)Nc2cc(SCC(=O)O)c(O)c3ccccc23)c1,40,·,·,20,130*,·
O=C(/C=C/c1ccc(Cl)cc1)c1cccnc1,0,-3,11,9,-2,14
Cc1nnc(SCC2=C(C(=O)O)N3C(=O)[C@@H](NC(=O)Cn4cnnn4)[C@H]3SC2)s1,-2,1,14,-12,·,105*!
CC(C)OCCCNc1ncnc2c1[nH]c1ccccc12,24,6,1,·,125*,-12
Cc1cc(NC(=O)/C=C/c2ccc(F)cc2)n(-c2nc3ccccc3[nH]2)n1,-1,?,40,2,40,-7
CC(=O)c1cccc(OCC(O)CNCCc2ccc(Cl)cc2)c1 (configuration not stated),0,·,-32,13,-4,4
SMILES,MPTP inh,Calb FLC,Mdm2-MdmX inh,CSC inhib,Beta apoptosis,SKKanGAS inh
Cc1ccc(S(=O)(=O)NC(=O)Nc2c(C)cccc2C)cc1,-2,-12,-25,-6,-8,-3
CS(=O)(=O)c1sc2nc(-c3cccs3)cc(-c3ccccc3)c2c1N,0,11,-28,99*,2,41
O=C(Nc1ccc(S(=O)(=O)N2CCCCC2)cc1)c1ccc(CN2CCc3ccccc3C2)cc1,3,1,25,41,107*,9
CC(C)(C)NC(=O)NC(=O)CN1CCN(S(=O)(=O)c2ccc3c(c2)CCCC3)CC1,0,-14,25,1,-1,-11
O=C(Nc1ccccc1)Nc1sccc1-c1nc2ccccc2s1,26,-3,19,20,8,5
Cc1ccccc1-c1nn(-c2ccc(F)cc2F)cc1CNCCN(C)C,25,8,13,-1,-3,15
Cc1ccccc1C(=O)Oc1ccc(Sc2ccc(O)cc2)cc1,·,1,24,25,7,96*
Cc1cccc(NC(=O)/C(C#N)=C\c2ccc(C(=O)O)cc2)c1,1,6,12,·,-8,1
O=C(Nc1ccnn1C1CCN(C(=O)c2ccc(F)cc2)CC1)C1CCOC1 (configuration not stated),-1,3,8,-1,·,52*
COc1ccc(CNc2ccc([N+](=O)[O-])cc2C)cc1,2,5,20,21,-3,-2
Clc1ccc(C=Cc2ccccn2)cc1,2,·,·,·,·,·
O=C(NCc1ccccc1)C1c2ccccc2Oc2ccccc21,-2,118*,0,-15,-6,3
OC(COc1cccc2ccccc12)CN1CCN(c2cccc(Cl)c2)CC1 (configuration not stated),1,0,-7,36,-3,52*
O=C(NC(=S)Nc1ccccc1N1CCCC1)c1ccccc1Br,1,2,16,3,1,81*
O=C(O/N=C1/CCSc2ccccc21)c1ccc(F)cc1,-1,117*,-11,-3,-4,·
O=C(Nc1ccc(Nc2ccccc2)cc1)c1ccc(Cl)cc1,38,26,21,41,14,7
C=CCOc1ccccc1CNc1cccc(F)c1,-2,-1,1,3,-2,0
Cc1ccc(S[C@@H](CCN2CC[C@H](C(C)(C)C)CCC2=O)c2ccccc2)cc1,0,-12,18,108*,-5,76*

# Source: PubChem BioAssay
